From PubChem BioAssay (EPA / NIEHS)
Results filed as inconclusive are left out. The source made the active and inactive calls. How the source made its calls, unless noted: active means hit-call score of the fitted dose curve at least 0.9, where 1 is the maximum; inconclusive means response in the unintended direction; inactive means score below 0.9.

How the values were obtained:
[1] = biological target: Voltage-gated inwardly rectifying potassium channel KCNH2 (Homo sapiens) (UniProt Q12809); test: NVS_IC_hKhERGCh: NovaScreen (NVS) Ion Channel Assay for human Potassium Channel ERG (KhERGCh) (AID 2283333)
Chain of Voltage-gated inwardly rectifying potassium channel KCNH2 (Homo sapiens) (Q12809 whole entry, looked up): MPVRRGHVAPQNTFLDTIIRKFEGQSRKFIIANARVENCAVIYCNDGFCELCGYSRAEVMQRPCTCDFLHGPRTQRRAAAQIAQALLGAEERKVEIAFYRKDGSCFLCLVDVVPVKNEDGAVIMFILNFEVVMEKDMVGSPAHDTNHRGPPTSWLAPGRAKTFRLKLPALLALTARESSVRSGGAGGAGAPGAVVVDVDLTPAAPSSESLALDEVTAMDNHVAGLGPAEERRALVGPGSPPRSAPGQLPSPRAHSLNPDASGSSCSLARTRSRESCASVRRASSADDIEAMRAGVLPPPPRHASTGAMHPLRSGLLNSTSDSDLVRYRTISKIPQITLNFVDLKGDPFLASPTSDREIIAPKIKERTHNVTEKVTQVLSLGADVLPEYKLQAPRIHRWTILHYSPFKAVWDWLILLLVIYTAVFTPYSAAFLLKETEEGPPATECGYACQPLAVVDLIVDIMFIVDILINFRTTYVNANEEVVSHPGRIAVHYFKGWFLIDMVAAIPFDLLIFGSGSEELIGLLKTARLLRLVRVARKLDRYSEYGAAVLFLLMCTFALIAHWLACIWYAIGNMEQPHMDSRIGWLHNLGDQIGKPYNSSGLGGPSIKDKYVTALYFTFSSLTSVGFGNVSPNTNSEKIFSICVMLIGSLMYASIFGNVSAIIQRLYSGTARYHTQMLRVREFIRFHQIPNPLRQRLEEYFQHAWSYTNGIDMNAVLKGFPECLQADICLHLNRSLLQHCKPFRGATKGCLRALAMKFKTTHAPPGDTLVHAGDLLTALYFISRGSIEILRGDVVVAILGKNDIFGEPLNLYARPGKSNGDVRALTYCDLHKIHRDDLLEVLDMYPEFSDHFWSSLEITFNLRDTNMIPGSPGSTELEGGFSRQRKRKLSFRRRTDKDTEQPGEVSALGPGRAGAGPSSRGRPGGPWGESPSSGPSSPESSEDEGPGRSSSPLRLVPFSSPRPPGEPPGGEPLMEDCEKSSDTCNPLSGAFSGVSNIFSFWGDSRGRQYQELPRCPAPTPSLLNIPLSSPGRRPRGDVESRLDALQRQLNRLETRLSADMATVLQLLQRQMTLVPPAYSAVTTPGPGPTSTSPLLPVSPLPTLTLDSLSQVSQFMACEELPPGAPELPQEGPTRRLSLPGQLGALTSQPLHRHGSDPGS
Outline: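 Membranes from CHO cells expressing human ERG; displacement of radioligand measured by filtration and scintillation after 0.75 h. Single-concentration duplicate screen at 25 uM, then concentration-response for actives; DMSO baseline.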

[2] = biological target: Glutamate receptor ionotropic, kainate 1 (Rattus norvegicus) (UniProt P22756); test: NVS_IC_rKAR: NovaScreen (NVS) Ion Channel Assay for rat Kainic Acid Receptors (KAR) (AID 2283334; active means hit-call score of the fitted dose curve at least 0.9, where 1 is the maximum; inactive means score below 0.9)
Chain of Glutamate receptor ionotropic, kainate 1 (Rattus norvegicus) (P22756 whole entry, looked up): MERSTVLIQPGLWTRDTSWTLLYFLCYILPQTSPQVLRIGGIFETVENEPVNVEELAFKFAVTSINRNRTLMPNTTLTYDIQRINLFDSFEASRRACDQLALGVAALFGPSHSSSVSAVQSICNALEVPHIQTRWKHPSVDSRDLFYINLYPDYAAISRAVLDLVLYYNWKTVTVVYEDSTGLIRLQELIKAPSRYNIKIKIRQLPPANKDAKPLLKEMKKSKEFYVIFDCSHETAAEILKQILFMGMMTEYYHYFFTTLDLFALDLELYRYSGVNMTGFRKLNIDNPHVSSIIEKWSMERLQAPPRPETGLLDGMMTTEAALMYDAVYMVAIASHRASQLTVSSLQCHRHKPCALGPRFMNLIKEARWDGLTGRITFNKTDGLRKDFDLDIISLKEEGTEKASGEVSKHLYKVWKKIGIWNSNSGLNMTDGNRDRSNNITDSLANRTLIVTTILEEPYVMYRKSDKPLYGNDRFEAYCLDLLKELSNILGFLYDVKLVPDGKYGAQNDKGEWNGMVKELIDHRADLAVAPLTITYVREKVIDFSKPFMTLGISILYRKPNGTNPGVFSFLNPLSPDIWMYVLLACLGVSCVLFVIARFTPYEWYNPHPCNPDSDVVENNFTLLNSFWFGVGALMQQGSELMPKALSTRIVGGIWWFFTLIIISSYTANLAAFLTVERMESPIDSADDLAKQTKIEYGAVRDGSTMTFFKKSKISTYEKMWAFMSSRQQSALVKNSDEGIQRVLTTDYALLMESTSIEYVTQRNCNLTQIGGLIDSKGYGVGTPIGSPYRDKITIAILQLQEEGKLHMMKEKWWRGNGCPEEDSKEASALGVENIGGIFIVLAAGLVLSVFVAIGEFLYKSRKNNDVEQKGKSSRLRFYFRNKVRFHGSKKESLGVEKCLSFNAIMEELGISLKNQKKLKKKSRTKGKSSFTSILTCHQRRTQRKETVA
Outline: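 Rat forebrain membrane preparation incubated 1 h with radioligand and test chemical; bound signal read by filtration and scintillation. Single-concentration screen at 25 uM, then concentration series to 50 uM maximum.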

[3] = NVS_IC_rCaBTZCHL: NovaScreen (NVS) Ion Channel Assay for Calcium Channel, Type L, Benzothiazepine Site (CaBTZCHL) (AID 2283337)
Outline: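 Benzothiazepine-site binding was assessed in a tissue-derived, cell-free rat cortical membrane system. After 1.5 h exposure, radioactivity retained on filters was quantified by scintillation; positive and negative controls accompanied every plate.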

[4] = biological target: rat Gamma-Aminobutyric Acid Type A Receptor BDZ, alpha 6 site (GABARa6), Gabra6 (gene 29708) (UniProt P30191); test: NVS_LGIC_rGABARa6: NovaScreen (NVS) Ligand-Gated Ion Channel Assay for rat Gamma-Aminobutyric Acid Type A Receptor BDZ, alpha 6 site (GABARa6) (AID 2283339)
Chain of rat Gamma-Aminobutyric Acid Type A Receptor BDZ, alpha 6 site (GABARa6), Gabra6 (gene 29708) (P30191 whole entry, looked up): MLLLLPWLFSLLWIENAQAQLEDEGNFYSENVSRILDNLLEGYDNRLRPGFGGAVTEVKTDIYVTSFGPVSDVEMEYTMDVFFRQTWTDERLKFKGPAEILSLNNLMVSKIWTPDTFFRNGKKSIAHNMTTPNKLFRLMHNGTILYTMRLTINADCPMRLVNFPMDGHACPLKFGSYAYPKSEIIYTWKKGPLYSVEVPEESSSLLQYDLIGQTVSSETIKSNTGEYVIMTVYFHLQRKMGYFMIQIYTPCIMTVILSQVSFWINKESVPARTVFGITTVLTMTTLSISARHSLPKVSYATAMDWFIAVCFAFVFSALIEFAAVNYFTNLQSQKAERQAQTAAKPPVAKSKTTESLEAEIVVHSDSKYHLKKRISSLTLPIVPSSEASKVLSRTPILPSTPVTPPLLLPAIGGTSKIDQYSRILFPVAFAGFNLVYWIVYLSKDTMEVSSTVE
Outline: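 Actives from a 25 uM duplicate screen were retested in concentration series (max 50 uM). Specific radioligand displacement from rat cerebellar membranes was counted by filter-based scintillation at 1 h; DMSO served as baseline.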

[5] = biological target: rat Glutamate, MK-801 Agonist Site (GluNMDA_MK801), Grin1 (gene 24408) (UniProt P35439); test: NVS_LGIC_rGluNMDA_MK801_Agonist: NovaScreen (NVS) Ligand-Gated Ion Channel Assay for rat Glutamate, MK-801 Agonist Site (GluNMDA_MK801) (AID 2283340)
Experimental: NVS_LGIC_rGluNMDA_MK801_Agonist is a biochemical, single-readout assay that uses extracted gene-proteins from Rat forebrain membranes in a tissue-based cell-free assay. Measurements were taken 1.5 hours after chemical dosing in a 48-well plate.NVS_LGIC_rGluNMDA_MK801_Agonist is one of one assay component(s) measured or calculated from the NVS_LGIC_rGluNMDA_MK801_Agonist assay. It is designed to make measurements of radioligand binding, a form of binding reporter, as detected with scintillation counting signals by Filter-based radiodetection technology.Data from the assay component NVS_LGIC_rGluNMDA_MK801_Agonist was analyzed into 1 assay endpoint. This assay endpoint, NVS_LGIC_rGluNMDA_MK801_Agonist, was analyzed in the positive analysis fitting direction relative to DMSO as the negative control and baseline of activity. Using a type of binding reporter, gain-of-signal activity can be used to understand changes in the binding as they relate to the gene Grin1. Furthermore, this assay endpoint can be referred to as a primary readout, because the performed assay has only produced 1 assay endpoint. To generalize the intended target to other relatable targets, this assay endpoint is annotated to the ion channel intended target family, where the subfamily is ligand-gated ion channel. […]

[6] = biological target: rat Glycine Receptor, Strychnine-sensitive (GlyRStrySens), Glra1 (gene 25674) (UniProt P07727); test: NVS_LGIC_rGlyRStrySens: NovaScreen (NVS) Ligand-Gated Ion Channel Assay for rat Glycine Receptor, Strychnine-sensitive (GlyRStrySens) (AID 2283341)
Chain of rat Glycine Receptor, Strychnine-sensitive (GlyRStrySens), Glra1 (gene 25674) (P07727 whole entry, looked up): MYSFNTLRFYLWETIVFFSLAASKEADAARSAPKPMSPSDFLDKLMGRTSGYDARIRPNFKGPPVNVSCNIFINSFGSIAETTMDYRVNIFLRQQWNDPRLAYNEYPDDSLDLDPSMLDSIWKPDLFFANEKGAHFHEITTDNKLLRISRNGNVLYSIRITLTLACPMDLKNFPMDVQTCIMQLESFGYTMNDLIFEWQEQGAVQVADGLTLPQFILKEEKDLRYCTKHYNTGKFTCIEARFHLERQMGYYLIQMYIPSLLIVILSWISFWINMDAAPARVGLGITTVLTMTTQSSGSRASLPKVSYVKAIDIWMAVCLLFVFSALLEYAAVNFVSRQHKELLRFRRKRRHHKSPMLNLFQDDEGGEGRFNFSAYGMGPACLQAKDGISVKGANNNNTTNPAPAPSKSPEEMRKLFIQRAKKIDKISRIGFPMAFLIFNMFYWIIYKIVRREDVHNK
Outline: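 Radioligand displacement on rat spinal cord membranes, 1 hr, filter scintillation read-out. Single-concentration duplicate screen at 25 uM; chemicals meeting threshold (e.g., 30% inhibition) rerun in concentration-response up to 50 uM. Loss of binding fitted versus DMSO.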

CCCCCCOC(=O)c1ccccc1C(=O)OCCCCCC
outcome [1]: inactive

Oc1ccc(Cl)cc1Cl
outcome [1]: inactive

COS(=O)(=O)OC
outcome [2]: inactive

CC1=C2C[C@H]3[C@@H](CC=C4C[C@@H](O)CC[C@@]43C)[C@@H]2CC[C@]12O[C@@H]1C[C@H](C)CN[C@H]1[C@H]2C
outcome [3]: inactive

CCCCCCCCCC[N+](C)(C)CCCCCCCCCC
AC50 [3]: 4.34 µM (active)

Cc1cc2c3c(c1)C(c1ccccc1)=N[C@@H](NC(=O)c1ccncc1)C(=O)N3CC2
outcome [4]: inactive

O=S(=O)(O)C(F)(F)C(F)(F)C(F)(F)C(F)(F)C(F)(F)C(F)(F)F
outcome [4]: inactive

Oc1ccc(C(c2ccc(O)cc2)(C(F)(F)F)C(F)(F)F)cc1
AC50 [5]: 19.8 µM (active)
outcome [6]: inactive

O=NN(c1ccccc1)c1ccccc1
outcome [5]: inactive

O=C(NC(=O)c1cc(F)c(F)cc1Cl)Nc1cc(F)ccc1N1CCC(C(=O)O)CC1
outcome [6]: inactive
